# Bioassay records from PubChem.
# PostGolgi ctrl – inhibits growth of the yeast control strain; efflux-deficient yeast background strain, growth absorbance A615, 16 h; inhibition, % at 10 µM; 5% of 98,000 active
# PostGolgi yeast – growth inhibition of a yeast mutant, post-Golgi transport screen | 0.9% of 98,000 active | inhibition, % at 10 µM | post-Golgi transport phenotypic cell assay;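 also: yeast cells grown in 1536-well plates; yeast grown about 18 h at 30C before absorbance read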
# CYP2C9 inh – human CYP2C9 inhibition; inhibition, % at 5 µM; 20% of 96,000 active; CYP2C9 Supersomes, luciferin-H conversion, luminescence;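 active = blocking of liver enzyme CYP2C9 beyond about 50% at 5 µM, limit read from the data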
# CYP2C19 activ – activators of human cytochrome P450 2C19; P33261; recombinant CYP2C19, luciferin-H EGE luminescence; active compounds read high; 0 = fully inhibited enzyme, 1 = untreated enzyme; activation factor at 5 µM; 96,000 tested, under 10 active; AID 1025;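 active = activation factor of at least 2 at 5 µM in the primary screen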;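 also: 0 = wells with 2.5 mM tranylcypromine and 1 = vehicle-only wells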
# Target sequence (P33261 whole entry, looked up): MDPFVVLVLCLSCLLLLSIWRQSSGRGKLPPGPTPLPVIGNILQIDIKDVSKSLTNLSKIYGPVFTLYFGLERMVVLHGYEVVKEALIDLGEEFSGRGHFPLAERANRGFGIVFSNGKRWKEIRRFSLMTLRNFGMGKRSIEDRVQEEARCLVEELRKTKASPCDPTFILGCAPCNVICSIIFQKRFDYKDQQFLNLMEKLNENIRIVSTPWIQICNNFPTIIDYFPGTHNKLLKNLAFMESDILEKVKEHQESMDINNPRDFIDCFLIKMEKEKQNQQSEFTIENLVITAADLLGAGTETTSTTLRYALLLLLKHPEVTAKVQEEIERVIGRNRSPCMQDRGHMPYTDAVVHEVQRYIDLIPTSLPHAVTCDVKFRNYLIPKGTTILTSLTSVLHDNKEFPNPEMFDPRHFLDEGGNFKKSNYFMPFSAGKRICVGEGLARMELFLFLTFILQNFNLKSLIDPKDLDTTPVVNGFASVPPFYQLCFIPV
# CYP2C19 inh – inhibitors of human CYP2C19; CYP2C19 Supersomes, luciferin-H EGE luminescence, 30 min; inhibition, % at 5 µM; P33261; AID 778; 21% of 96,000 active;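 active = CYP2C19 inhibition above a set limit at 5 µM in the primary screen, cut at about 50% in these data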;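 also: plate controls were negative control wells for no effect and 2.5 mM tranylcypromine positive control for full effect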
# CYP2C9 act – increases human cytochrome P450 2C9 activity. P11712. recombinant CYP2C9, luciferin-H conversion, luminescence; active compounds read high; factor 1 = untreated enzyme, 0 = blocked. activation factor at 5 µM. 1.4% of 96,000 active. AID 1024;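 active = activation factor of 2 or more for CYP2C9 at a 5 µM dose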;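 also: 0 = sulfaphenazole-blocked wells and 1 = vehicle-only wells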
# * marks the source's active call; other numbers are inactive results; . = not tested or not shown. The list is not random: actives were taken first. Their share in the collection is about 32%. Rule as the data show it, unless noted: active = inhibition above about 30%; inactive = the rest.
SMILES,PostGolgi ctrl,PostGolgi yeast,CYP2C9 inh,CYP2C19 activ,CYP2C19 inh,CYP2C9 act
COc1ccc(CNn2c(-c3cccc(C)c3)nc3ccccc3c2=O)cc1OC,21,-13,22,0.2,81*,0.8
N#CCSc1ncnc2c1cnn2CCO,3,-7,-9,1.1,-9,1.1
Cc1ccccc1-c1nc(CN2CCC(C(=O)NCCCN3CC(C)CC(C)C3)CC2)c(C)o1 (stereo unspecified),-1,-3,-9,1.1,-12,1.1
CCCn1c(SCC(=O)Nc2nnc(-c3ccccc3)s2)nnc1-c1ccccn1,8,-2,71*,0.3,73*,0.3
CCOc1ccc(S(=O)(=O)Nc2ccc(S(=O)(=O)N3CCCC3)cc2)cc1,-3,-2,94*,0.2,85*,0.1
N#Cc1cccc(-c2cn(S(=O)(=O)c3ccc(Cl)cc3)nc2N)c1,31*,-7,39,0.9,11,0.6
CCCn1c(CNc2ccc(Br)cc2)nc2ccccc21,71*,-4,92*,0,98*,0.1
O=C1CN(c2nc3ccccc3n3cnnc23)CC(=O)N1CCc1ccccc1,13,3,62*,0.6,44,0.4
N#CC1=C2SCC(O)(c3ccccc3)N2C(=O)CC1c1ccccc1F (stereo unspecified),4,4,99*,0,100*,0
CCOc1ccc(NC(=O)C2CCC(C)(C(=O)O)C2(C)C)cc1 (stereo unspecified),22,-2,-17,1.1,-11,1.2
Cc1sc(NC(=O)CN2CCN(c3ccccn3)CC2)c(C#N)c1C,2,2,.,.,.,.
Cc1cc(C)cc(-n2nnnc2SCC(=O)Nc2nc(-c3ccc(Cl)cc3)cs2)c1,2,-2,-59,1,4,1.6
Cc1ccccc1OCC(=O)Nc1sc2c(c1C#N)CCC2,-1,-3,16,1.1,-7,0.8
CCOC(=O)Oc1ccc2c(=O)c(Oc3cc(C)cc(C)c3)coc2c1,16,-7,-92,0.9,13,1.9
CC(C)c1nc(C#N)c(NCCCn2ccnc2)o1,-3,-1,91*,0,100*,0.1
COc1ccc(C2C=C(c3ccccc3)Nc3nc(NC(C)=O)nn32)cc1 (stereo unspecified),4,-16,-6,1.1,-11,1.1
CCN(CC)S(=O)(=O)c1ccc(C(=O)Nc2ccc(OCC(=O)N3CCOCC3)cc2)cc1,2,1,10,1,-1,0.9
CCCNC(=O)c1ccc(SC)cc1OC,18,-8,0,0.7,30,1
NC(=O)c1c(NC(NC(=O)c2ccco2)C(=O)c2ccc(Cl)cc2)sc2c1CCCC2 (stereo unspecified),7,-2,43,1,-1,0.6
Cc1cc(/C=N/n2cnnc2)c(C)n1-c1ccc(OCc2ccc(Cl)cc2)cc1,78*,11,-4,1,0,1
CCN(CC)CCN1C(=O)c2ccccc2NC1c1ccc(F)cc1 (stereo unspecified),1,0,2,1.1,-6,1
CC(C)CCNC(=O)CSc1nc2ccsc2c(=O)n1NC(=O)c1ccccc1,15,-1,41,1,0,0.6
CCC(=O)N(CCC1(C(C)C)CCOC(C)(C)C1)Cc1ccco1 (stereo unspecified),10,1,14,0.4,59*,0.9
COc1ccc(NC(=O)CCS(=O)(=O)c2ccc(OC)cc2)cc1,2,9,43,0.7,27,0.6
Cc1ccc(S(=O)(=O)Cn2nnnc2C(c2ccc(F)cc2)N2CCC(C(N)=O)CC2)cc1 (stereo unspecified),2,-5,8,1,-2,0.9
CC(C)CC(=O)Nc1ccc(S(=O)(=O)NCc2ccco2)cc1,2,-2,46,1.1,-7,0.5
CCC(=O)N1CCN(c2ccc(Cl)cc2NC(=O)Cc2ccccc2)CC1,18,19,79*,0.2,83*,0.2
Cc1nn(-c2ccccc2)c(Cl)c1/C=N/Nc1ccc(S(=O)(=O)Nc2ccccc2C(=O)O)cc1[N+](=O)[O-],8,0,69*,1,5,0.3
